Drawing on PubChem BioAssay (NCATS), this text covers Potency and viability for 17 molecules.

As usually defined, the viability is a read-out of living cells in per cent, often relative to untreated cells.

Each structure is given as a SMILES string. Inconclusive results are not listed. Unmarked numbers belong to inactive results. Activity calls are given as the source filed them. Calls come from the whole dose curve; as a rule, active = well fitted curve in the direction sought with a large enough effect; inconclusive = small, poorly fitted or top-dose-only effect, or another doubt; inactive = no such curve, though single readings can be large; an effect the other way counts as inactive or inconclusive. Peptide text beside a SMILES is read from it.

The nature of assay [1]: Quantitative High-Throughput drug screen in 47 multiple myeloma cell lines against the NCATS MIPE library collection: KMS12PE_JCRB cell viability assay (AID 1918972). For viability: series mostly up to about 46 µM. Note: nearly all actives have a fitted effect of over 30% in size. Note: potency is the fitted concentration of half-maximal effect. The gist of the method: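 Luminescent ATP measurement with CellTiter-Glo gives viability, scaled between DMSO-only wells (100%) and media-only wells (0%). Cells, 500 per well, faced library compounds for 48 hours at 37C.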

Assay [2] in a line: Quantitative High-Throughput drug screen in 47 multiple myeloma cell lines against the NCATS MIPE library collection: MMM1_PLB cell viability assay (AID 1918976). Note: potency is the fitted concentration of half-maximal effect; nearly all actives have a fitted effect of over 35% in size. The gist of the method:
(§1)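 qHTS format: cells plated (500/well), pin-dosed with MIPE 4.0 compounds, kept 48 h at 37 °C. Readout was CellTiter-Glo luminescence, median RLU.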

Assay [3] in a line: Quantitative High-Throughput drug screen in 47 multiple myeloma cell lines against the NCATS MIPE library collection: KMS34_JCRB cell viability assay (AID 1918985). Note: nearly all actives have a fitted effect of over 40% in size. The gist of the method:
as §1

The nature of assay [4]: Quantitative High-Throughput drug screen in 47 multiple myeloma cell lines against the NCATS MIPE library collection: OCIMY7_PLB cell viability assay (AID 1918987). Note: nearly all actives have a fitted effect of over 65% in size. Note: potency is the fitted concentration of half-maximal effect. A digest of the protocol:
as §1

Assay [5] in a line: Quantitative High-Throughput drug screen in 47 multiple myeloma cell lines against the NCATS MIPE library collection: XG6_PLB cell viability assay (AID 1919865). Note: nearly all actives have a fitted effect of over 40% in size. Note: potency is the fitted concentration of half-maximal effect. The gist of the method: as §1
Assay [6] can be described thus: Quantitative High-Throughput drug screen in 47 multiple myeloma cell lines against the NCATS MIPE library collection: MOLP8_DSMZ cell viability assay (AID 1918977). Note: nearly all actives have a fitted effect of over 45% in size. Note: potency is the fitted concentration of half-maximal effect. A digest of the protocol: as §1
Assay [7] is described as follows: Quantitative High-Throughput drug screen in 47 multiple myeloma cell lines against the NCATS MIPE library collection: OCIMY1_PLB cell viability assay (AID 1918979). Note: series mostly up to about 46 µM; nearly all actives have a fitted effect of over 35% in size. The gist of the method:
as §1

The nature of assay [8]: Quantitative High-Throughput drug screen in 47 multiple myeloma cell lines against the NCATS MIPE library collection: MM1R_ATCC cell viability assay (AID 1918981). Note: nearly all actives have a fitted effect of over 35% in size. Note: potency is the fitted concentration of half-maximal effect. A digest of the protocol:
as §1

A short description of assay [9]: Quantitative High-Throughput drug screen in 47 multiple myeloma cell lines against the NCATS MIPE library collection: LP1_DSMZ cell viability assay (AID 1918982). Note: nearly all actives have a fitted effect of over 35% in size. Note: potency is the fitted concentration of half-maximal effect. The gist of the method: as §1
Assay [10] in a line: Quantitative High-Throughput drug screen in 47 multiple myeloma cell lines against the NCATS MIPE library collection: L363_DSMZ cell viability assay (AID 1918984). Note: nearly all actives have a fitted effect of over 40% in size. Note: potency is the fitted concentration of half-maximal effect. The gist of the method:
as §1

Assay [11] is described as follows: Quantitative High-Throughput drug screen in 47 multiple myeloma cell lines against the NCATS MIPE library collection: OPM1_PLB cell viability assay (AID 1918989). Note: nearly all actives have a fitted effect of over 40% in size. Note: potency is the fitted concentration of half-maximal effect. A digest of the protocol:
as §1

Assay [12] is described as follows: Quantitative High-Throughput drug screen in 47 multiple myeloma cell lines against the NCATS MIPE library collection: SKMM1_PLB cell viability assay (AID 1919863). For viability: series mostly up to about 46 µM. Note: nearly all actives have a fitted effect of over 35% in size. Note: potency is the fitted concentration of half-maximal effect. Conditions: SKMM1 myeloma viability, CellTiter-Glo ATP, 48 h; viability: active compounds read low. A digest of the protocol:
as §1
(In ATP-based viability assays light output follows the ATP content of the culture.)

A short description of assay [13]: Quantitative High-Throughput drug screen in 47 multiple myeloma cell lines against the NCATS MIPE library collection: U266_ATCC cell viability assay (AID 1919864). Note: nearly all actives have a fitted effect of over 35% in size. Note: potency is the fitted concentration of half-maximal effect. A digest of the protocol: as §1
A short description of assay [14]: Quantitative High-Throughput drug screen in 47 multiple myeloma cell lines against the NCATS MIPE library collection: KMS28PE_JCRB cell viability assay (AID 1918983). Note: nearly all actives have a fitted effect of over 35% in size. Note: potency is the fitted concentration of half-maximal effect. The gist of the method: as §1
Assay [15] can be described thus: Quantitative High-Throughput drug screen in 47 multiple myeloma cell lines against the NCATS MIPE library collection: OCIMY5_PLB cell viability assay (AID 1918988). Note: nearly all actives have a fitted effect of over 65% in size. Note: potency is the fitted concentration of half-maximal effect. A digest of the protocol: as §1
Assay [16] can be described thus: Quantitative High-Throughput drug screen in 47 multiple myeloma cell lines against the NCATS MIPE library collection: NCIH929_DSMZ cell viability assay (AID 1918978). Note: nearly all actives have a fitted effect of over 35% in size. Note: potency is the fitted concentration of half-maximal effect. The gist of the method:
as §1

The nature of assay [17]: Quantitative High-Throughput drug screen in 47 multiple myeloma cell lines against the NCATS MIPE library collection: MM1S_ATCC cell viability assay (AID 1918980). Note: nearly all actives have a fitted effect of over 45% in size. Note: potency is the fitted concentration of half-maximal effect. The gist of the method:
as §1

Assay [18] can be described thus: Quantitative High-Throughput drug screen in 47 multiple myeloma cell lines against the NCATS MIPE library collection: KMS26_JCRB cell viability assay (AID 1918975). Note: potency is the fitted concentration of half-maximal effect; nearly all actives have a fitted effect of over 45% in size. A digest of the protocol:
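We plated 500 myeloma cells per well, pinned in MIPE 4.0 compounds, and incubated for 48 hours at 37C. ATP was then quantified with CellTiter-Glo, with DMSO and media-only wells defining 100% and 0%.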

As for `Cc1c(C(=O)NN2CCCCC2)nn(-c2ccc(Cl)cc2Cl)c1-c1ccc(Cl)cc1`, the Potency in assay [1] is 14.8 µM (active); in assay [2], 20.9 µM (active); in assay [4], 16.6 µM (active); in [5], 26.4 µM (active). Also, in [3], the Potency entry is “inactive”.
Take `CCC(C)(Oc1ccc(C2(c3ccc(OC(C)(CC)C(=O)O)cc3)CCCCC2)cc1)C(=O)O` (stereo not drawn): the Potency entry in [1], in assay [6], in assay [7], in [8], in [9] and in assay [10] was “inactive” throughout. In addition, the Potency result in assay [11], in [13] and in assay [5] was “inactive” in each case. Moreover, the viability in assay [12] is 130%.
`O=C1CCc2ccc(OCCCCN3CCN(c4cccc(Cl)c4Cl)CC3)cc2N1`: the Potency is 5.26 µM (active) in [1], 20.9 µM (active) in [2], 18.7 µM (active) in assay [14] and 18.7 µM (active) in assay [11]. Besides, the viability in [12] is 132%.
Take `O=c1c(O)c(-c2cc(O)c(O)c(O)c2)oc2cc(O)cc(O)c12`: the Potency result in assay [1] and in [5] was “inactive” each time. Further, the Potency in assay [2] is 18.7 µM (active); in assay [6], 18.7 µM (active); in assay [8], 20.9 µM (active); in assay [14], 23.5 µM (active); in assay [15], 23.5 µM (active); in assay [12] it was 20.9 µM (active).
As to `CN1CCC(=C2c3ccccc3CCc3sccc32)CC1`, the values for the Potency in [1] and in assay [11] were 23.5 µM (active) and 18.7 µM (active), respectively. Also, the Potency entry in assay [6], in [16], in [8], in [9], in assay [14] and in [3] was “inactive” in each case. For the same molecule, the Potency entry in [15] and in assay [5] was “inactive” throughout. The viability in assay [12] is 99.6%.
As for `Cc1ncc([N+](=O)[O-])n1CC(C)O` (stereo not drawn), the Potency result in assay [1], in assay [8], in assay [9] and in assay [14] was “inactive” throughout. The Potency in assay [17] is 14.8 µM (active). Also, the viability in assay [12] is 126%.
Take `CN(c1nccc(=O)[nH]1)C1CCN(c2nc3ccccc3n2Cc2ccc(F)cc2)CC1`: the Potency result in [1], in assay [6], in [9], in assay [14], in assay [10] and in assay [3] was “inactive” throughout. The Potency in [16] is 13.2 µM (active); in assay [17], 11.8 µM (active); in assay [11], 26.4 µM (active); in [13], 11.8 µM (active); in [5], 18.7 µM (active). Besides, in [12], the viability was 125%.
In the case of `C=C(c1ccc(C(=O)O)cc1)c1cc2c(cc1C)C(C)(C)CCC2(C)C`, the Potency entry in assay [1], in assay [6], in [7], in assay [8], in assay [9] and in assay [14] was “inactive” in each case. For the same molecule, the Potency result in assay [3], in assay [13] and in [5] was “inactive” each time.
Consider `COC(=O)[C@H](Cc1ccccc1)NC(=O)[C@@H](N)CC(=O)O` (H-Asp-Phe-OMe), for which the Potency entry in assay [1], in assay [16], in [17], in assay [8], in [9] and in assay [14] was “inactive” each time. For the same molecule, the Potency result in assay [3], in assay [4], in [15], in assay [11] and in assay [13] was “inactive” each time. Also, in [5], the Potency was 14.8 µM (active).
Consider `CC(C)c1ccc2oc3nc(N)c(C(=O)O)cc3c(=O)c2c1`, for which the Potency entry in assay [1], in assay [8], in assay [14] and in [5] was “inactive” in each case. Moreover, the Potency in assay [4] is 18.7 µM (active).
As to `CC1(C)NC(=O)N(c2ccc([N+](=O)[O-])c(C(F)(F)F)c2)C1=O`, the Potency entry in assay [1], in [6], in assay [16], in assay [7], in assay [11] and in [13] was “inactive” throughout. The Potency entry in assay [5] was “inactive”. Further, the figures for the Potency in assay [9], in [14] and in [15] were 18.7 µM (active), 16.6 µM (active) and 8.33 µM (active), respectively.
As to `Cc1ccc(Nc2nccc(N(C)c3ccc4c(C)n(C)nc4c3)n2)cc1S(N)(=O)=O`, the Potency in assay [1] was 16.6 µM (active); in assay [18] it was 23.5 µM (active); in assay [10], 11.8 µM (active); in assay [4] it was 18.7 µM (active); in [11] it was 14.8 µM (active); in [5], 11.8 µM (active).
As for `COc1cc2nc(N3CCN(C(=O)C4CCCO4)CC3)nc(N)c2cc1OC` (stereo not drawn), the Potency was 16.6 µM (active) in [1] and 1.48 µM (active) in assay [10]. Further, the Potency result in assay [6], in assay [16], in assay [7], in assay [17], in assay [8] and in [14] was “inactive” each time. Besides, the Potency result in [11] and in [13] was “inactive” in each case.
`O=C1c2ccccc2-c2n[nH]c3cccc1c23`: the Potency result in assay [7], in assay [9], in [14], in [11] and in [13] was “inactive” throughout. The Potency in assay [17] is 14.8 µM (active).
With `O=c1c(O)c(-c2ccc(O)cc2O)oc2cc(O)cc(O)c12`, the Potency result in [6], in assay [7], in [11], in assay [13] and in [5] was “inactive” in each case. For the same molecule, in assay [17], the Potency was 0.833 µM (active). In addition, in assay [12], the viability was 122%.
As to `Cc1cccc(CN2CCN(C(c3ccccc3)c3ccc(Cl)cc3)CC2)c1` (stereo not drawn), the Potency was 20.9 µM (active) in assay [2]; 20.9 µM (active) in assay [17]; 9.35 µM (active) in [4]; 20.9 µM (active) in assay [11]; 14.8 µM (active) in [5].
Consider `O=C(CCc1ccc(O)cc1)c1c(O)cc(O)cc1O`, for which the Potency is 0.166 µM (active) in assay [18]; 0.132 µM (active) in assay [2]; 0.148 µM (active) in assay [8]; 0.935 µM (active) in assay [14]; 0.935 µM (active) in assay [10]; 0.148 µM (active) in assay [4]. Moreover, the Potency in assay [15] is 0.132 µM (active); in assay [11], 1.18 µM (active); in [12], 1.05 µM (active); in assay [5], 0.118 µM (active). Also, in [13], the Potency result is “inactive”.
